{
  "source": "PubChem BioAssay (NCATS)",
  "note": "Values without a mark were called inactive. Results filed as inconclusive are left out. Active and inactive are the calls of the source. Unless noted, calls follow the shape of the dose curve; as a rule, active = well fitted curve in either direction with a large enough effect (not every such curve was filed as active); inconclusive = small, poorly fitted or top-dose-only effect, or another doubt; inactive = flat fitted curve, though single readings scatter.",
  "data": [
    {"target": "Lysosomal acid glucosylceramidase (Homo sapiens) (UniProt P04062)", "sequence (P04062 whole entry, looked up)": "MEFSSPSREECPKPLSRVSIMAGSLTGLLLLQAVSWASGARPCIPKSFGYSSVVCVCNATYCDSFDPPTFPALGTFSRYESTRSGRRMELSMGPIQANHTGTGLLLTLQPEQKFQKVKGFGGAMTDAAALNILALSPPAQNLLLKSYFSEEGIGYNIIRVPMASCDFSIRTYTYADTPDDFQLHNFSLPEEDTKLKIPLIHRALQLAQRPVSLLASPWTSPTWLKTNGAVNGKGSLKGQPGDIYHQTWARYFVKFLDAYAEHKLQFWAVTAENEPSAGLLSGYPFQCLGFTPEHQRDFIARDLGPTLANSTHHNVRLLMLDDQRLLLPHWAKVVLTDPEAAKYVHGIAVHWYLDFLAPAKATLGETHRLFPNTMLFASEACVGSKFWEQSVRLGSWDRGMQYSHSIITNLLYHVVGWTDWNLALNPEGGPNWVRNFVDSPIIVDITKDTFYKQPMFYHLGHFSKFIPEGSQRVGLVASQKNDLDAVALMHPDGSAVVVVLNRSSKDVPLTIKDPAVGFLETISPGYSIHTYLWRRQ", "experiment": "Glucocerebrosidase-p2 (AID 348; in the data active = potency below about 10 µM; also: potency is read from the fitted curve at half-maximal effect)", "conditions": "purified GBA, blue fluorogenic substrate, 40 min", "in_short": "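Compounds titrated from 0.6 nM upwards against 0.2 nM enzyme in pH 5.9 citric acid/KH2PO4, taurocholate, tween-20; blue fluorogenic substrate 80 uM, 40 min room temperature, stopped and read Ex 365/Em 440 for AC50.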", "values": [
      {"compound": "Cc1ccccc1-c1ccc2ncnc(N(C)Cc3ccco3)c2c1", "Potency": "> 11.4 µM"},
      {"compound": "COc1cccc(-c2cncnc2NCc2ccc(OC)cc2OC)c1", "Potency": "> 11.4 µM"},
      {"compound": "O=C(c1cccc(F)c1)N1CCC[C@@]2(CCN(C(c3ccccc3)c3ccccc3)C2)C1", "Potency": "> 11.4 µM"},
      {"compound": "COc1ccc(-c2nc3cnc(Nc4cccc(OC)c4)nc3n(CCC#N)c2=O)cc1", "Potency": "> 11.4 µM"},
      {"compound": "COc1cccc(-c2nc(Nc3ccncc3)c3ccccc3n2)c1", "Potency": "2.53 µM (active)"},
      {"compound": "COc1ccccc1CNc1ncnc2ccc(-c3cccnc3)cc12", "Potency": "> 11.4 µM"},
      {"compound": "CN(Cc1ccco1)c1nc(-c2cccc(C#N)c2)nc2ccccc12", "Potency": "> 11.4 µM"}
    ]},
    {"test_system": "not listed separately", "experiment": "AP1 Signaling Pathway (AID 357);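 also: ME-180 reporter cells stimulated with EGF at its EC50 level; % is scaled to controls: 0 for no effect and ±100 for the full control effect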", "conditions": "ME-180 AP-1-bla reporter, EGF-induced, beta-lactamase ratio, 5 h; at 7.69 µM (top of the series) unless noted", "in_short": "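Titration-series screen for positive or negative modulators of EC50 EGF-induced signaling in ME-180 cells carrying an AP-1-driven beta-lactamase reporter. After 5 hours at 37 degrees Celsius, CCF4 460nm/530nm emission ratio gave %Activity; AC50 values derived.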", "values": [
      {"compound": "Cc1ccccc1-c1ccc2ncnc(N(C)Cc3ccco3)c2c1", "activity change, negative = inhibition": "-8.93%"},
      {"compound": "COc1cccc(-c2cncnc2NCc2ccc(OC)cc2OC)c1", "activity change, negative = inhibition": "-7.15%"},
      {"compound": "CN(Cc1ccco1)c1nc(-c2ccccc2Cl)nc2ccccc12", "activity change, negative = inhibition": "16.9%"},
      {"compound": "O=C(c1cccc(F)c1)N1CCC[C@@]2(CCN(C(c3ccccc3)c3ccccc3)C2)C1", "activity change, negative = inhibition": "28.8%"},
      {"compound": "COc1cccc(-c2nc(Nc3ccncc3)c3ccccc3n2)c1", "activity change, negative = inhibition": "-6.31%"},
      {"compound": "Nc1nc2n[nH]nc2c(=O)[nH]1", "activity change, negative = inhibition": "-1.23% [at 17.2 µM]"},
      {"compound": "CN(Cc1ccco1)c1nc(-c2cccc(C#N)c2)nc2ccccc12", "activity change, negative = inhibition": "6.74%"}
    ]},
    {"target": "Cytochrome P450 1A2 (Homo sapiens) (UniProt P05177)", "sequence (P05177 whole entry, looked up)": "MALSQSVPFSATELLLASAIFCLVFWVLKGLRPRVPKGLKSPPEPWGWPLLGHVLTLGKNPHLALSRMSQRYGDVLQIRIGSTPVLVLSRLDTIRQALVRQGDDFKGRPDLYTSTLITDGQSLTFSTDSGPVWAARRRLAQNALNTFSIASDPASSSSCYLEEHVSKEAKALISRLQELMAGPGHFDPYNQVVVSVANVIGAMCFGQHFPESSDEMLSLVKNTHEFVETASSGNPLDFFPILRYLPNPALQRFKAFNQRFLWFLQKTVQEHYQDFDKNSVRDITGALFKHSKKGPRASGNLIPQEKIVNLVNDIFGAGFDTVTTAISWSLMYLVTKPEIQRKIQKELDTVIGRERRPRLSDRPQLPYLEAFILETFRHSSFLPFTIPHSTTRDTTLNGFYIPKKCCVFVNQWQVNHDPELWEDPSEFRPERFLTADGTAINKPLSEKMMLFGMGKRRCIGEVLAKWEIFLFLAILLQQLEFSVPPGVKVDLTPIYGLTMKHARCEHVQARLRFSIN", "experiment": "p450-cyp1a2 (AID 410; calls by dose curve; also: potency is read from the fitted curve at half-maximal effect;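 as to activity change, negative = inhibition: -100% = full effect of reference inhibitor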)", "conditions": "recombinant CYP1A2, luciferin-ME demethylation, luminescence; series mostly up to 57 µM; activity change, negative = inhibition: at the top concentration", "in_short": "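20nM CYP1A2 with 100uM Luciferin-ME (at Km) in 100mM KPO4; compound preincubated 10 min, NADPH regeneration added, 60 min at room temperature. Luciferin quantified by luminescence after detection reagent; normalized to 57 uM furafylline.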", "values": [
      {"compound": "COc1cccc(-c2cncnc2NCc2ccc(OC)cc2OC)c1", "Potency": "3.98 µM (active)"},
      {"compound": "O=C(c1cccc(F)c1)N1CCC[C@@]2(CCN(C(c3ccccc3)c3ccccc3)C2)C1", "activity change, negative = inhibition": "-1%"},
      {"compound": "COc1ccc(-c2nc3cnc(Nc4cccc(OC)c4)nc3n(CCC#N)c2=O)cc1", "Potency": "6.31 µM (active)"},
      {"compound": "COc1cccc(-c2nc(Nc3ccncc3)c3ccccc3n2)c1", "Potency": "0.794 µM (active)"},
      {"compound": "COc1ccccc1CNc1ncnc2ccc(-c3cccnc3)cc12", "Potency": "0.316 µM (active)"},
      {"compound": "Nc1nc2n[nH]nc2c(=O)[nH]1", "activity change, negative = inhibition": "-3.4% [at 25.6 µM]"},
      {"compound": "CN(Cc1ccco1)c1nc(-c2cccc(C#N)c2)nc2ccccc12", "Potency": "0.1 µM (active)"}
    ]},
    {"test_system": "not listed separately", "experiment": "NFAT Signaling Pathway (AID 444);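 also: carbachol stimulus at about its EC50 of 1 µM final; % is scaled to controls: 0 for no effect and ±100 for the full control effect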", "conditions": "Jurkat NFAT-bla M1, carbachol, beta-lactamase ratio, 5 h; at 7.69 µM (top of the series) unless noted", "in_short": "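Jurkat cells with NFAT-driven β-lactamase reporter and co-expressed M1 receptor, stimulated with carbachol (final 1 uM, ~EC50), compound titration, 5 h at 37 °C. CCF4 loaded 1 h at RT; 460/530 nm ratio gave %activity and AC50.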", "units": {"activity change, negative = inhibition": "%"}, "values": [
      {"compound": "Cc1ccccc1-c1ccc2ncnc(N(C)Cc3ccco3)c2c1", "activity change, negative = inhibition": -28.4},
      {"compound": "COc1cccc(-c2cncnc2NCc2ccc(OC)cc2OC)c1", "activity change, negative = inhibition": -10.1},
      {"compound": "CN(Cc1ccco1)c1nc(-c2ccccc2Cl)nc2ccccc12", "activity change, negative = inhibition": -23.4},
      {"compound": "O=C(c1cccc(F)c1)N1CCC[C@@]2(CCN(C(c3ccccc3)c3ccccc3)C2)C1", "activity change, negative = inhibition": 0.838},
      {"compound": "COc1ccc(-c2nc3cnc(Nc4cccc(OC)c4)nc3n(CCC#N)c2=O)cc1", "activity change, negative = inhibition": -19.2},
      {"compound": "COc1ccccc1CNc1ncnc2ccc(-c3cccnc3)cc12", "activity change, negative = inhibition": 12.3}
    ]},
    {"test_system": "not listed separately", "experiment": "Stat Signaling Pathway (AID 446);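 also: ME-180 cervical cancer cells given 40 pM IL-6 alongside compound; SIE-controlled beta-lactamase reporter measured as 460/530 nm FRET emission ratio; % is scaled to controls: 0 for no effect and ±100 for the full control effect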", "conditions": "ME-180 SIE beta-lactamase reporter, IL-6 stimulated, 5 h; at 7.69 µM (top of the series) unless noted", "in_short": "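Reporter line: ME-180 cervical carcinoma, SIE-beta-lactamase. Treatment: compound with 40 pM IL-6, 5 hrs, 37 C, in low-serum OPTI-MEM with 10 mM HEPES pH 7.3. Detection: 460/530 nm fluorescence.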", "values": [
      {"compound": "Cc1ccccc1-c1ccc2ncnc(N(C)Cc3ccco3)c2c1", "activity, negative = inhibition": "-13.4%"},
      {"compound": "COc1cccc(-c2cncnc2NCc2ccc(OC)cc2OC)c1", "activity, negative = inhibition": "-6.14%"},
      {"compound": "CN(Cc1ccco1)c1nc(-c2ccccc2Cl)nc2ccccc12", "activity, negative = inhibition": "21.7%"},
      {"compound": "O=C(c1cccc(F)c1)N1CCC[C@@]2(CCN(C(c3ccccc3)c3ccccc3)C2)C1", "activity, negative = inhibition": "12.6%"},
      {"compound": "COc1ccc(-c2nc3cnc(Nc4cccc(OC)c4)nc3n(CCC#N)c2=O)cc1", "activity, negative = inhibition": "-10%"},
      {"compound": "COc1cccc(-c2nc(Nc3ccncc3)c3ccccc3n2)c1", "activity, negative = inhibition": "-15.1%"},
      {"compound": "COc1ccccc1CNc1ncnc2ccc(-c3cccnc3)cc12", "activity, negative = inhibition": "-17.2%"},
      {"compound": "Nc1nc2n[nH]nc2c(=O)[nH]1", "activity, negative = inhibition": "-26.9% [at 17.2 µM]"},
      {"compound": "CN(Cc1ccco1)c1nc(-c2cccc(C#N)c2)nc2ccccc12", "activity, negative = inhibition": "12.3%"}
    ]},
    {"target": "Glucocorticoid receptor (Homo sapiens) (UniProt P04150)", "sequence (P04150 whole entry, looked up, the tested form may be a part)": "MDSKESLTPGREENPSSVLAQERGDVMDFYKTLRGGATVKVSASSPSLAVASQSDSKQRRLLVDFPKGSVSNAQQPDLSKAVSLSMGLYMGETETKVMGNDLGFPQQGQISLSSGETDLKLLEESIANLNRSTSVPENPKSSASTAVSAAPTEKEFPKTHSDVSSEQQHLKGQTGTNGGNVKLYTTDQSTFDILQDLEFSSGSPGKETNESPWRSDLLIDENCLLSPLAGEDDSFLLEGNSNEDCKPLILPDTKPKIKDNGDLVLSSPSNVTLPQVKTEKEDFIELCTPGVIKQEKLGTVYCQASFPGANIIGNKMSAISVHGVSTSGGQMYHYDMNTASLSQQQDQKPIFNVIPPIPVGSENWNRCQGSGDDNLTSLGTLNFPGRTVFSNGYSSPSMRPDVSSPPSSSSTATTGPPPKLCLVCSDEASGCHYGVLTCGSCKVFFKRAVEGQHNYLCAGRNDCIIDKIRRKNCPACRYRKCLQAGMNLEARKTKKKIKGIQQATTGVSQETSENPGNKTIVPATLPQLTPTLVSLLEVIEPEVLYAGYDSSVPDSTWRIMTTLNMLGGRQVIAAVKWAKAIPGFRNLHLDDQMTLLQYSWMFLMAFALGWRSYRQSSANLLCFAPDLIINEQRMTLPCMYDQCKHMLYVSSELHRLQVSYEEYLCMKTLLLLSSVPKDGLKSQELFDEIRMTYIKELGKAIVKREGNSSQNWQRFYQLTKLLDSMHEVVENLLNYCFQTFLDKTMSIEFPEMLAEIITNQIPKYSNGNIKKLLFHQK", "experiment": "GR-GFP Redistribution (AID 450;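 active = compounds whose dose series gives a full or clear partial fitted curve of increased nuclear translocation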; also: potency is read from the fitted curve at half-maximal effect)", "conditions": "U2OS GR-GFP nuclear translocation, laser cytometry, 2 h", "units": {"Potency": "µM"}, "values": [
      {"compound": "N#C/C(=C\\c1ccc(O)c(O)c1)C(=O)NCCCCc1ccccc1", "Potency": "> 46"},
      {"compound": "Cc1ccccc1-c1ccc2ncnc(N(C)Cc3ccco3)c2c1", "Potency": "> 46"},
      {"compound": "COc1cccc(-c2cncnc2NCc2ccc(OC)cc2OC)c1", "Potency": "> 46"},
      {"compound": "CN(Cc1ccco1)c1nc(-c2ccccc2Cl)nc2ccccc12", "Potency": "> 46"},
      {"compound": "COc1ccc(-c2nc3cnc(Nc4cccc(OC)c4)nc3n(CCC#N)c2=O)cc1", "Potency": "> 9.22"},
      {"compound": "COc1ccccc1CNc1ncnc2ccc(-c3cccnc3)cc12", "Potency": "> 46"},
      {"compound": "COc1c(-c2ccc(O)c(O)c2)oc2cc(O)cc(O)c2c1=O", "Potency": "> 46"},
      {"compound": "Nc1nc2n[nH]nc2c(=O)[nH]1", "Potency": "> 20.6"},
      {"compound": "CN(Cc1ccco1)c1nc(-c2cccc(C#N)c2)nc2ccccc12", "Potency": "> 46"}
    ]},
    {"target": "Glucocorticoid receptor (Homo sapiens) (UniProt P04150)", "experiment": "GR-EFC Redistribution (AID 451; calls by dose curve; also: potency is read from the fitted curve at half-maximal effect)", "conditions": "CHO-K1 GR-EFC translocation, beta-gal luminescence, 2 h", "in_short": "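CHO-K1 cells expressing nuclear EA and GR-ED fragments of b-gal; compounds titrated up to 46 uM final, 2 h at 37 C. GR nuclear translocation read as complemented b-gal luminescence after 1 h RT detection.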", "units": {"Potency": "µM"}, "values": [
      {"compound": "N#C/C(=C\\c1ccc(O)c(O)c1)C(=O)NCCCCc1ccccc1", "Potency": "> 46"},
      {"compound": "Cc1ccccc1-c1ccc2ncnc(N(C)Cc3ccco3)c2c1", "Potency": "> 46"},
      {"compound": "COc1cccc(-c2cncnc2NCc2ccc(OC)cc2OC)c1", "Potency": "> 46"},
      {"compound": "CN(Cc1ccco1)c1nc(-c2ccccc2Cl)nc2ccccc12", "Potency": "> 46"},
      {"compound": "O=C(c1cccc(F)c1)N1CCC[C@@]2(CCN(C(c3ccccc3)c3ccccc3)C2)C1", "Potency": "> 46"},
      {"compound": "COc1ccc(-c2nc3cnc(Nc4cccc(OC)c4)nc3n(CCC#N)c2=O)cc1", "Potency": "> 46"},
      {"compound": "COc1cccc(-c2nc(Nc3ccncc3)c3ccccc3n2)c1", "Potency": "> 46"},
      {"compound": "COc1ccccc1CNc1ncnc2ccc(-c3cccnc3)cc12", "Potency": "> 46"},
      {"compound": "COc1c(-c2ccc(O)c(O)c2)oc2cc(O)cc(O)c2c1=O", "Potency": "> 46"},
      {"compound": "Nc1nc2n[nH]nc2c(=O)[nH]1", "Potency": "> 20.6"},
      {"compound": "CN(Cc1ccco1)c1nc(-c2cccc(C#N)c2)nc2ccccc12", "Potency": "> 46"}
    ]}
  ]
}
